# Screening data: PubChem BioAssay, University of Kansas High Throughput Screening Laboratory
# Hits are enriched below; roughly 3.5% of the tested compounds scored in any of these assays.
# mHTT-CaM PPI inh = mutant huntingtin-calmodulin interaction inhibitors – biochemical, AlphaScreen, primary screen | P42858 | inhibition, % at 15 µM | AID 1671202, 2021 | AlphaScreen His-mHTT/GST-CaM binding, luminescence | 3.6% of 190,000 active;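 note: 0% = both proteins with DMSO and 100% = one protein alone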
# Pf apPOL inh = Pf-apPOL inhibitors, biochemical, fluorescence. 0.25% of 210,000 active. inhibition, % at 10 µM. Plasmodium falciparum apicoplast DNA polymerase (apPOL). Recombinant Pf-apPOL, molecular beacon fluorescence, 1.5 h
# Numbers without * were called inactive; . = no result shown. Cut-off read from the data, not from the text of the source: active = inhibition above about 50%; inactive = the rest.
SMILES,mHTT-CaM PPI inh,Pf apPOL inh
CCCSc1nc2ccccc2n1CCO,1,-8
NS(=O)(=O)c1cc2c3c(c1)C1C=CCC1C(c1ccc([N+](=O)[O-])cc1)N3CC1CC=CC21 (stereo unspecified),63*,-8
Cc1cc(Cl)ccc1N(CC(=O)Nc1ccc(F)cc1)S(C)(=O)=O,-2,-5
COc1ccc(C(N)=NO)cc1,1,-10
O=C(Nc1nc(-c2ccccn2)cs1)c1ccc(Oc2ccccc2)cc1,94*,-5
CCOc1cccc2cc(C(N)=O)c(=NCc3ccccc3)oc12,-2,-1
COc1cc(CN2CCN(Cc3ccccc3)CC2)cc(OC)c1O,-2,-3
CCOc1ccc(N2CC(c3nnc(NC(=O)Cc4ccccc4C)o3)CC2=O)cc1 (stereo unspecified),19,-1
Cc1ccccc1NC(=O)C1CCc2nc(N3CCOCC3)ncc2C1 (stereo unspecified),-2,-3
COc1cc(C=O)ccc1OCC(=O)O,-6,10
CC[n+]1c(/C=C/c2c[nH]c3ccccc23)ccc2cc(C)ccc21,46,-4
Cc1c(NC(=O)c2ccccc2I)cccc1-c1nc2ccccc2s1,4,-4
Cc1ccc(N=Cc2c(C)c(Cl)c(C)c([N+](=O)[O-])c2O)c(O)c1,8,2
Cc1cccc(-n2ccnc2SCC(=O)Nc2ccc(Cl)c(Cl)c2)c1C,95*,-7
Cc1ccc2ccc(C(Nc3ccccn3)c3cccc(O)c3)c(O)c2n1 (stereo unspecified),76*,-16
O=C1C(=C(c2ccccc2)c2ccccc2)C(=O)c2ccccc21,61*,-11
CCOc1ccccc1N1CCN(c2nccn3cncc23)CC1,54*,-15
O=C1CCN(CCc2ccccc2)CCN1CCSc1ccc(Br)cc1,53*,-9
CCOc1ccc(C(=O)Nc2cccc(-c3nc4ncccc4o3)c2)cc1Cl,-3,-9
O=S(=O)(c1ccc(-c2csc(=Nc3cccc(Cl)c3)n2CCO)cc1)N1CCCCC1,51*,-7
COc1ccc2[nH]cc(CN3CCC(C(=O)NC4CCCc5ccccc54)CC3)c2c1 (stereo unspecified),69*,0
CC(=O)NC(c1ccco1)c1cc(Cl)c2cccnc2c1O (stereo unspecified),100*,-4
O=C(CC1OCC2CCCCN2C1=O)Nc1ccc(F)cc1 (stereo unspecified),-4,8
CN(C)c1ccc(C(=O)NCC(C)(O)c2ccco2)cc1 (stereo unspecified),-7,-4
O=c1c(=O)n(-c2ccc3c(c2)OCCO3)ccn1Cc1cccc(Cl)c1,-3,4
SMILES,mHTT-CaM PPI inh,Pf apPOL inh
COc1ccc(-c2cc(C(F)(F)F)n3nc(C(=O)O)c(Cl)c3n2)cc1OC,83*,2
O=S1(=O)CC(N2CCN(CC3CC3)CC2)CN1Cc1ccccc1 (stereo unspecified),-6,1
Cc1cccc(-c2cc3n(n2)CCCN(C(=O)COc2ccc(Cl)cc2)C3)c1,83*,3
NC(Cc1c[nH]c2ccc(O)cc12)C(=O)O (stereo unspecified),.,-2
CCOC1=NN(c2ccc([N+](=O)[O-])cc2)C(=O)/C1=C/c1ccc(OC)cc1,4,-2
COC(=O)Nc1ccc(S(=O)(=O)NC(C)=O)cc1,3,0
CNC(=O)N1CCCC(c2cccc(C(=O)N3CCN(c4ccccc4Cl)CC3)c2)C1 (stereo unspecified),3,-1
Cc1nnc2n1CCN(Cc1c(F)cccc1Cl)C2,-3,-5
CCNC(=O)C1CCC(c2ccc(F)c(C)c2)N(C(=O)C2CC2)C1 (stereo unspecified),-1,0
O=C(Cc1cccc(F)c1)N1CCC(CCOc2cccnc2)CC1,5,-7
O=[N+]([O-])c1ccc(S(=O)(=O)n2cccn2)cc1,8,13
CCOc1ccc(NC(=O)C2CCN(c3cc(=O)n(C)c(=O)n3CC)CC2)cc1,61*,-2
O=C(O)CCc1ccc(-c2cccs2)n1-c1ccc(O)cc1,46,-8
CCN1c2ccccc2NC2N=C(OC)C(c3ccccc3)C21 (stereo unspecified),41,-2
Cc1nc(Cl)c(C(=O)NC(=O)NCc2ccc(Cl)cc2)c(C)c1[N+](=O)[O-],-6,-7
CN(C)c1ccc(CN2CCc3c([nH]c4ccccc34)C2)cc1,60*,-40
CSc1ccc(C2Nc3cccc4cccc(c34)N2)cc1,69*,.
O=S(=O)(O)c1ccc(O)c2ncccc12,100*,-5
O=C(Nc1cccs1)Nc1ccccc1NC(=O)c1ccccc1F,4,5
CC(C)C(=O)NC1CCc2[nH]c3cc(Cl)cc(Cl)c3c2C1 (stereo unspecified),68*,-2
O=C(Nc1nnc2ccccn12)c1cccc(F)c1,56*,-11
CCn1cc(CN2CCC(C(=O)NCc3ccc(N(C)C)cc3)CC2)c2cc(OC)ccc21,56*,-2
O=C(Cc1ccc(Cl)cc1)Nc1ccccc1NC(=O)Cc1ccc(Cl)cc1,-5,3
CCOCCCNC(=O)C1CCN(c2cnn(Cc3ccccc3)c(=O)c2)CC1,-2,-4
CC12c3ccccc3C(c3ccccc31)C1C(=O)N(c3ccccc3[N+](=O)[O-])C(=O)C12 (stereo unspecified),27,3
SMILES,mHTT-CaM PPI inh,Pf apPOL inh
Cc1ccc2c(c1)N(S(=O)(=O)c1ccc3[nH]c4c(c3c1)CCCC4)CCO2,42,0
O=[N+]([O-])c1cc(Cc2ccccc2)ccc1O,26,7
O=C(Nc1ccc(Br)cc1)C1CCN(c2cc(N3CCCC3)ncn2)CC1,21,-7
CC(=O)c1cc2c(cc1NC(=NS(=O)(=O)c1ccccc1)c1ccccc1)OCO2,-1,3
O=C(Nc1c2c(nn1-c1ccc(F)cc1)CSC2)C1CCCC1,57*,-7
COc1cccc(C2=COC3(CCCN(C(=O)C4CCCC4)C3)C2)c1 (stereo unspecified),-13,-3
O=C(Nc1ccccc1)N1CCc2c(nc3cc(-c4ccccc4Cl)[nH]n3c2=O)C1,43,0
N#Cc1c(-c2ccc3c(c2)OCO3)nc(N2CCCCC2)[nH]c1=O,62*,5
COc1ccc(-n2c(O)cnc2Nc2nc(C)cc(C)n2)cc1OC,5,11
COc1ccc(C2NC(=O)NC(C)=C2C(=O)Nc2ccc(C)c(Cl)c2)cc1OC (stereo unspecified),54*,0
Cc1nc(OCC(=O)Nc2ccc(Cl)c(C(F)(F)F)c2)c2ccccc2n1,22,0
Cc1cccc(-n2nc3c(c2NC(=O)c2ccccc2C(F)(F)F)CSC3)c1,31,0
Cc1cc2c(cc1[N+](=O)[O-])OCCO2,.,-1
C=CCNC(=O)COc1ccc(Br)cc1C,-10,4
COc1ccc(C(CCN2CCOCC2)c2c(OC)cc(OC)c3c(-c4ccccc4)cc(=O)oc23)cc1 (stereo unspecified),66*,-8
O=C(Nc1ccc2c(N3CCOCC3)ncnc2c1)c1cccc(Br)c1,54*,-3
O=C1/C(=C/c2c[nH]c3ccccc23)Sc2ccccc21,13,-5
Cc1cccc(C2=N[C@@H](CC(C)C)CO2)c1,-14,-4
Cc1cccc(NC(=O)c2cc3ccccc3o2)c1,-16,0
O=S(=O)(c1ccc(C2Nc3c(Cl)cc(Cl)cc3C3C=CCC32)cc1)N1CCOCC1 (stereo unspecified),26,-5
